“And” between values parts separate entries of the source, which are not always exact repeats. Equal entries are not always repeated. The panel holds about 83,000 compounds, 20% with a hit somewhere; the sample as a whole holds those more often.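 The endpoint reported here, percent growth, reads 100 for growth as untreated, 0 for no net growth and -100 for all cells dead.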 A number with no mark means an inactive call. The source made the active and inactive calls. How the source made its calls: active means growth percent below 10; inactive means the rest.
Each compound was assayed on HL-60(TB) leukemia (assay: NCI-60 one-dose screen, 48 h (100 = growth as untreated, 0 = no growth, -100 = all killed)). Conditions: 10 µM unless noted.
Work on `O=C(Nc1ccc(OS(=O)(=O)c2ccc(F)cc2)cc1)C1CCCCCC1` yielded a growth of 56.4%.
For `Nc1ncnc2c1c(-c1ccc(Oc3ccccc3)cc1)nn2C[C@@H]1SSC[C@H]1O`, the growth was -27.5% (active).
`CCOc1ccc(NC(=S)N2CCC(CCCC3CCN(C(=S)Nc4ccc(OCC)cc4)CC3)CC2)cc1` was tested, and the growth was 68.9%.
Compound `COc1cc(/C=C\c2cc(/C=C\c3ccc(O)c(OC)c3)n(C(=O)Nc3ccc(C(F)(F)F)cc3)n2)ccc1O` has a growth of 15.2%.
Compound `CCN(CC)CCC(CNc1c2ccc(Cl)cc2nc2ccc(OC)cc12)c1ccccc1` (stereo not drawn) has a growth of 28.7%.
Compound `OCCCC1CCN(C(Cc2ccccc2)c2ccccc2)CC1` (stereo not drawn) has a growth of 95.8%.
`CC(CN(C)C)CN1c2ccccc2Sc2ccccc21` (stereo not drawn) was tested, and the growth was 91.3% and 105% and 94.5%.
`COc1ccc(Cn2c(Br)c3c(c2-c2cc(OC)c(OC)c(OC)c2)CCc2sc(NC(C)=O)nc2-3)cc1` showed a growth of 15.2%.
With `C=C1C(=O)O[C@H]2[C@H]1CC/C(COC(=O)CCC(=O)OC/C1=C/CC[C@@]3(C)O[C@H]3[C@H]3OC(=O)C(=C)[C@@H]3CC1)=C\CC[C@@]1(C)O[C@@H]21` the growth was -41.9% (active).
`COc1cc(C(=O)C[n+]2ccccc2)ccc1OC(C)=O` was tested, and the growth was 101%.
With `C#Cc1nc2ccccc2c(=O)[nH]1` the growth was -42.4% (active).
`CCOC(=O)NCCc1nc2c([nH]1)c(=O)n(C)c(=O)n2C` was tested, and the growth was 124%.
For `Cc1cc(C(=O)O)c(N)c(C)n1`, the growth was 102%.

Source: PubChem BioAssay (NCI)
